Compounds with a hit are over-represented: about 7.5% of the library has one in this group of screens.
VP16 counter = Gal4-VP16 reporter inhibition counter-screen; Drosophila S2 Gal4-VP16 UAS-luciferase, luminescence, 20 h; Potency, µM (top dose mostly 53.6 µM), hits mostly inhibitors; 310,000 compounds, 3.5% hits; AID 2546;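 also: Gal4-VP16 expression switched on by copper sulfate through the metallothionein promoter; nearly all actives have a fitted effect of over 50% in size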
TSHR antag = blocks TSH signaling through the human TSH receptor | P16473 | AID 504810 | TSHR-expressing cells, TSH-stimulated cAMP HTRF, 2 h; stronger effect = lower value | activity change, negative = inhibition, % at 11.5 µM | 330,000 compounds, 0.2% hits;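 active = activity change below a set negative limit, meaning inhibition stronger than a set level, cut at about -70% in these data; inconclusive = activity change between two set negative limits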
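TSHR-expressing cells were treated with compounds, then stimulated with TSH at EC80 (4nM final) for 2 hours at 37 deg C. Cellular cAMP was measured by HTRF competition between lysate cAMP and cAMP-d2 for a cryptate-labelled anti-cAMP antibody.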
B2AR arrestin = recruits beta-arrestin to the human beta2-adrenergic receptor. Potency, µM (top dose mostly 46.1 µM), usual class: activators. 330,000 compounds, 0.02% hits. P07550. beta-arrestin recruitment to beta2AR, cell-based reporter; also: nearly all actives have a fitted effect of over 65% in size
RORg inh = inhibitors of mouse ROR gamma transcriptional activity | P51450 | Drosophila S2 Gal4-RORgamma UAS-luciferase reporter, 20 h | Potency, µM (top dose mostly 53.6 µM), most hits filed as inhibitors | 310,000 compounds, 5.4% hits | AID 2551; also: nearly all actives have a fitted effect of over 60% in size
Target sequence (P51450 whole entry, looked up, the tested form may be a part): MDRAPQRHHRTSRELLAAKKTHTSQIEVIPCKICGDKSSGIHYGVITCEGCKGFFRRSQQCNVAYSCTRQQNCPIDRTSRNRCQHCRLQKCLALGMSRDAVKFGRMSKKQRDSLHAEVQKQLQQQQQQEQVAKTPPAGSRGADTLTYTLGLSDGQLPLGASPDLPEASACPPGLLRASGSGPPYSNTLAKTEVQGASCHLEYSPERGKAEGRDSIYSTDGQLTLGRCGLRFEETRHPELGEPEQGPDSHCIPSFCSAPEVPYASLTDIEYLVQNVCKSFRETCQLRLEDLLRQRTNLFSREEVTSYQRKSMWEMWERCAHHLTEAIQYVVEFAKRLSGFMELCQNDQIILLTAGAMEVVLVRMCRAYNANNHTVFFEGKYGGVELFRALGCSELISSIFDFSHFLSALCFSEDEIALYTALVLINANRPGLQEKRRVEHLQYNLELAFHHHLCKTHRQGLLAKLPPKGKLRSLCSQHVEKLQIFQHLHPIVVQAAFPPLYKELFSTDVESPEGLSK
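A Gal4/UAS one-hybrid system in insect cells: metallothionein-promoter Gal4–ROR gamma fusion plus Photinus luciferase reporter. Copper sulfate 700 uM final, 20 hr ambient incubation, luminescent detection after 10 min with reagent.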
ELG1 repair inh = inhibitors of ELG1-dependent DNA repair in HEK293T cells | Potency, µM (titrated, usually from 46.1 µM), hits mostly inhibitors | HEK293T ELG1-luciferase reporter, luminescence, 16 h; DNA damage induced by 5-fluorouridine | 330,000 compounds, 2.3% hits | AID 504467; also: nearly all actives have a fitted effect of over 55% in size
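Overnight (16 hr) co-exposure of 2,000 cells/well to 5-fluorouridine and compound at 37 °C preceded detection. Luciferase was quantified via ONE-Glo luminescence; loss of signal denotes inhibition.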
Large screens that a line does not name were inactive. Unless noted, calls follow the shape of the dose curve; as a rule, active = well fitted curve in the direction sought with a large enough effect; inconclusive = small, poorly fitted or top-dose-only effect, or another doubt; inactive = no such curve, though single readings can be large; an effect the other way counts as inactive or inconclusive.

O=C(C[C@H]1C/C=C/CC[C@H](Cc2ccc(F)cc2)C(=O)O[C@H](c2ccccc2)CNC1=O)NCCO	none (no result: VP16 counter, RORg inh)
O=C(CSC1=NNC(c2ccccn2)S1)Nc1ccc(C(F)(F)F)cc1 (centres undefined)	VP16 counter 5.01µM, RORg inh 3.16µM
CC(Sc1nnc(-c2ccco2)o1)C(=O)NCCC1=CCCCC1 (centres undefined)	none
O=C(/C=C/c1ccco1)Oc1cccc2cccnc12	VP16 counter 4.5µM, RORg inh 1.4µM, ELG1 repair inh inconclusive
C=CCn1c(O)c(N=NC(=S)Nc2ccccc2F)c2cc(S(=O)(=O)N3CCOCC3)ccc21	VP16 counter 2µM, B2AR arrestin inconclusive, RORg inh 0.447µM
S=C1NC2(CCCC2)Nc2ccccc21	VP16 counter inconclusive, RORg inh 0.35µM
Cc1cccc(-n2ccnc2SCC(=O)Nc2nnc(C)s2)c1	ELG1 repair inh inconclusive
COc1ccc(-n2cccc2C=O)cc1	none
COc1cc(NC(=S)Nc2cccc(C)n2)cc(OC)c1OC	VP16 counter 8.91µM, RORg inh 2.51µM
Cc1cnn(CCC(=O)NNC(=S)NCC(C)C)c1	VP16 counter 3.2µM, RORg inh 0.56µM
CCOc1ccc(NC(=S)Nc2cccc3cnccc23)cc1	VP16 counter inconclusive, RORg inh 17.8µM
O=C(N/N=C(\CC(=O)c1cccs1)C(F)(F)F)c1ccncc1	ELG1 repair inh inconclusive
N#CC(c1cccc(Cl)c1)c1ccc2c(C(F)(F)F)cc(C(F)(F)F)nc2n1 (centres undefined)	VP16 counter 4µM, RORg inh 5µM (no result: TSHR antag, B2AR arrestin, ELG1 repair inh)
Cc1ccc(NC(=O)/C=C/c2ccc([N+](=O)[O-])s2)cc1	VP16 counter inconclusive, B2AR arrestin inconclusive, RORg inh inconclusive, ELG1 repair inh inconclusive
COc1ccc(Cl)cc1Nc1nc(-c2sc(NC(=O)CC(C)C)nc2C)cs1	ELG1 repair inh inconclusive
Cc1ccc(NC(=O)CSc2nn(-c3ccccc3)c(=S)s2)cc1S(=O)(=O)N(C)C	VP16 counter 14.1µM, RORg inh inconclusive, ELG1 repair inh 23.1µM
COc1ccc(-c2cc(=O)c3c(O)c(OC)c(OC)c(OC)c3o2)cc1	none (no result: TSHR antag, B2AR arrestin, ELG1 repair inh)
C=CCn1c(Cc2cccc3ccccc23)n[nH]c1=S	VP16 counter 11.2µM, RORg inh 3.98µM
O=C(/C=C/c1ccc(O)cc1)c1ccccc1O	RORg inh inconclusive (no result: TSHR antag, B2AR arrestin, ELG1 repair inh)
C=CCn1c(-c2ccc(C)cc2)nc2ccccc21	RORg inh inconclusive, ELG1 repair inh inconclusive
CC(C)c1ccc(O)c(NC(=S)NC(=O)c2cccnc2)c1	VP16 counter 1.4µM, RORg inh 0.71µM
CC1=Cc2ccccc2C(C#N)N1C(=O)c1ccccc1 (centres undefined)	VP16 counter 13µM, RORg inh inconclusive, ELG1 repair inh inconclusive
COc1ccc(-c2cc(C(=O)Nc3nc4ccccc4s3)c3ccccc3n2)cc1OC	ELG1 repair inh 15µM
O=C(Nc1ccccc1)N1CCCC2(CCNCC2)C1	none (no result: TSHR antag, B2AR arrestin, ELG1 repair inh)
CNC(=S)N/N=C/c1ccc(-c2cccc(C(=O)O)c2)o1	VP16 counter inconclusive, RORg inh 7.1µM, ELG1 repair inh inconclusive
COC1=C(c2ccccc2)C(=O)c2ccccc2C1=O	none
COC(=O)N1CCC[C@@]2(CCN(C(=O)Nc3cccc(C#N)c3)C2)C1	none (no result: TSHR antag, B2AR arrestin, ELG1 repair inh)
Cc1nc(NCC2CCCO2)c2nnn(Cc3ccccc3)c2n1 (centres undefined)	RORg inh inconclusive
COc1ccc(-c2ccnc3nc(N4CCOCC4)nn23)cc1	none
CCCCCCCCCCCCCCCC[n+]1ccc(C(N)=O)cc1	RORg inh inconclusive
COc1ccc(C)cc1NC(=O)NC1CCCCCCC1	none
CCOc1ccc(/C=C2/Sc3ccc(C(=O)NCC4CCCO4)cc3N(C)C2=O)cc1OC (centres undefined)	ELG1 repair inh 18µM
O=C(Nc1cccc(/C=C/c2ccccn2)c1)c1ccc(-n2cncn2)c([N+](=O)[O-])c1	ELG1 repair inh 9.2µM (no result: VP16 counter, RORg inh)
CCCn1c(NC(=O)c2cccc(S(=O)(=O)N3CCCC3)c2)nc2ccccc21	VP16 counter 6.3µM, RORg inh 2.8µM, ELG1 repair inh 8.2µM
CCc1noc(C)c1C(=O)N(C)CC(=O)Nc1ccc(Br)cc1C	none (no result: VP16 counter, RORg inh)
CC(C)(O)C(=O)O	none (no result: TSHR antag, B2AR arrestin, ELG1 repair inh)
CC(=O)C1CCC2C3CCC4=CC(=O)CC[C@]4(C)[C@@]3(F)C(O)C[C@]12C (some centres undefined)	RORg inh inconclusive
CCCCC(CC)COC(=O)CC(C(=O)OCC(CC)CCCC)S(=O)(=O)O (centres undefined)	none (no result: TSHR antag, B2AR arrestin, ELG1 repair inh)
CC1=C(C)CS(=O)N(S(=O)(=O)c2ccc(Cl)cc2)C1 (centres undefined)	VP16 counter 6.3µM, RORg inh inconclusive
COc1cc(C(C#N)N2N=C(c3ccccc3)CC2c2ccccc2)ccc1O (centres undefined)	RORg inh 7.94µM, ELG1 repair inh inconclusive
COCCn1c(=O)c(-c2cccs2)nc2cnc(N3CCNCC3)nc21	none (no result: TSHR antag, B2AR arrestin, ELG1 repair inh)
Cc1ccc(C(C)C)c(OCC(=O)Nc2cccc(S(=O)(=O)NC3=NCCCCC3)c2)c1	ELG1 repair inh 23µM
O=C(Nc1ccccn1)c1ccc(C(=O)Nc2ccccn2)cc1	ELG1 repair inh inconclusive
CN(C)/N=C/c1ccc(/C=N/NC(N)=S)o1	VP16 counter inconclusive, RORg inh 14µM
NC(=S)N/N=C\c1ccc(-c2cccc(Cl)c2Cl)o1	VP16 counter 1.1µM, B2AR arrestin inconclusive, RORg inh 0.89µM, ELG1 repair inh inconclusive
O=C1NC2(CCCCCC2)N=C1c1ccc(F)cc1	none
Fc1cc(Br)ccc1NC(=S)NCCc1ccccc1	VP16 counter inconclusive, RORg inh 7.94µM, ELG1 repair inh inconclusive
O=S(=O)(O)c1cc(O)c2c(N=Nc3ccc(Nc4ccccc4)c4c(S(=O)(=O)O)cccc34)cc(S(=O)(=O)O)cc2c1	RORg inh inconclusive (no result: TSHR antag, B2AR arrestin, ELG1 repair inh)
O=C(c1ccco1)N1CCn2c1nc1ccccc12	RORg inh inconclusive, ELG1 repair inh inconclusive
COc1ccc(NC(=S)NCc2cccs2)cc1	VP16 counter inconclusive, RORg inh 3.98µM
N#Cc1ccc(CN2CC[C@@]3(CCCN(C(=O)c4cccc(F)c4)C3)C2)cc1	none (no result: TSHR antag, B2AR arrestin, ELG1 repair inh)
O=C(Nc1ccc(F)cc1)Nc1cc(OCC(F)(F)F)cc(OCC(F)(F)F)c1	VP16 counter 6.3µM, RORg inh inconclusive
O=C(Nc1ncnc2c1ncn2C1OC(COC(=O)c2ccccc2)C(F)C1O)c1ccccc1 (centres undefined)	VP16 counter 11µM, RORg inh 10µM
COc1ccc(NC(=S)NC(=O)c2cccnc2)cc1	VP16 counter inconclusive, RORg inh 11µM
Cc1ccc2nc(C)cc(N/N=C/c3ccccc3O)c2c1	VP16 counter 7.94µM, RORg inh 5.62µM
CCCN1C(=O)c2ccc(C(=O)Nc3nccs3)cc2C1=O	VP16 counter inconclusive, RORg inh 10µM
O=C1CCC/C(=N/NC(=O)c2sc3ccccc3c2Cl)C1	ELG1 repair inh inconclusive
COc1c2c(c(C(=O)/C=C/C(C)=C/c3ccccc3)c3c1OCO3)CCN(C)C2	none (no result: TSHR antag, B2AR arrestin, ELG1 repair inh)
NC(=O)c1c(NC(=O)CSc2nnc(Cc3ccccc3)n2Cc2ccco2)sc2c1CCC2	ELG1 repair inh 23µM
